Assay results reported in PubChem BioAssay (NCATS).
Inconclusive results are not listed. Activity calls are given as the source filed them. Calls follow the shape of the dose curve; as a rule, active = well fitted inhibition curve with a large enough effect; inconclusive = small, poorly fitted or top-dose-only effect; inactive = no such curve, though single readings can be large or run the other way.

assay: Primary fluorescence-based thiol-reactive (MSTI) qHTS assay for identification of artifact compounds. (AID 1845221); conditions: MSTI thiol-reactivity probe, 1 h; series mostly up to 53.8 µM; activity change, negative = thiol reactive: at the top concentration; also: nearly all actives have a fitted effect of over 65% in size;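 as to activity change, negative = thiol reactive: thiol-reactive compounds lower the probe fluorescence signal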
From the text: PI: Alexander Tropsha Ph.D.
UNC Eshelman School of Pharmacy
University of North Carolina, Chapel Hill, North Carolina
Hits from high-throughput screening (HTS) of chemical libraries are often false positives due to their interference with the assay detection technology. In response to this problem, we generated the largest publicly available library of chemical liabilities and developed a free webtool to predict HTS artifacts, both of which are described herein. More specifically, we generated, curated, and integrated HTS datasets for thiol reactivity, redox activity, and luciferase (firefly and nano) activity. Using these curated datasets, we developed and validated several Quantitative Structure-Interference Relationship (QSIR) models to predict nuisance behavior. […] These models were employed for virtual profiling of the National Center for Advancing Translational Science's (NCATS) in-house library, and 256 compounds for each assay were selected for the experimental validation of nuisance behavior. The BA for these external predictions ranged from 58 to 78% for compounds within the applicability domains of the models. […] The models developed in this study, along with aggregation models previously developed by our group (SCAM Detective) were implemented in "Liability Predictor," an online tool which may be used as part of chemical library design or for triaging HTS hits. Both the models and the curated datasets are publicly available at https://liability.mml.unc.edu/.
SEQUENCE No. (e.g., 1, 2, 3, etc.); […] (e.g., Cells, Incubation, Reagent, etc.); VALUE; DESCRIPTION.
1; Reagent; 4 uL; […].
2; Compounds and control; 16 nL; Kalypsis pin tool (Wako USA) equipped with a 1536-well pin head.
4; Detection; Fluorescence, ViewLux microplate reader, 525 nm excitation, 598 nm emission.
NOTES (numbers refer to Sequence numbers above)
1. Assays determining (E)-2-(4-mercaptostyryl)-1,3,3-trimethyl-3H-indol-1-ium (MSTI) reactivity were performed as previously described in the literature with modifications for the quick identification of compounds reacting with thiol. In brief, 4 uL of MSTI or positive control Acetyl-MSTI (final concentrations of 4 uM and 4 uM, respectively) in assay buffer (2% DMSO in 1X PBS pH 7.4) was dispensed into all wells of a 1536-well assay plate (solid-bottom black plate; Greiner Bio One, Monroe, NC).
2. A Wako Pin-tool (Wako Automation, Richmond, VA) was used to transfer 16 nL of compounds (consisting of 7-plates in qHTS format, final concentration range 18.3 nM to 114 uM) or control MLS001163887 (final concentration range 1.22 nM to 40 uM).
3. Plates were centrifuged (121xg, 15 seconds) and incubated for 1 hour at room temperature protected from light.
4. Samples were read for fluorescence (Ex/Em = 525(20)/598(25) nm) on a ViewLux CCD imager (PerkinElmer). Data were normalized to Acetyl-MSTI (0% activity) and MSTI (100% activity) and the resulting percent inhibition data were fitted to a 4-parameter Hill equation using NCATS in-house software.
Potency is read from the fitted curve at half-maximal effect.

SMILES	activity change, negative = thiol reactive	Potency
Cc1cc(Nc2nc(N[C@@H](C)c3ncc(F)cn3)ncc2Cl)n[nH]1	-5.42% (inactive)	
Cn1cc(-c2ccc3nnc(C(F)(F)c4ccc5ncccc5c4)n3n2)cn1	218% (inactive)	
CC[C@@H](C)[C@H](NC(=O)[C@H](CC1CCCCC1)NC(=O)c1ccno1)C(=O)N1CCC2(CCc3ccccc32)CC1	-7.13% (inactive)	
Cc1ccnc(NS(=O)(=O)c2ccc(NC(=O)Nc3ccc(S(=O)(=O)Nc4nccc(C)n4)cc3)cc2)n1	21.4% (inactive)	
CN(C)c1ccc(C2Nc3ccc4ccccc4c3C3=C2C(=O)CC(C)(C)C3)cc1Br (stereo not given)	-14.9% (inactive)	
N#CC[C@H](C1CCCC1)n1cc(-c2ncnc3[nH]ccc23)cn1	42.9% (inactive)	
O=C(O)CCc1ccc(NCc2cccc(Oc3ccccc3)c2)cc1		1.68 µM (active)
CS(=O)(=O)c1cccc(CNc2nc(Nc3ccc4c(c3)CCC(=O)N4)ncc2C(F)(F)F)c1	-15.5% (inactive)	
CS(=O)(=O)c1ccc(C(=O)Nc2ccc(Cl)c(-c3ccccn3)c2)c(Cl)c1	231% (inactive)	
COc1cc2nccc(Oc3ccc(NC(=O)NC4CC4)c(Cl)c3)c2cc1C(N)=O	47.8% (inactive)	
CNCc1ccc(-c2[nH]c3cc(F)cc4c3c2CCNC4=O)cc1	-18.3% (inactive)	
O=C(NOC[C@H](O)CO)c1ccc(F)c(F)c1Nc1ccc(I)cc1F	147% (inactive)	
COc1c(Cl)cc2c([nH]c3cnccc32)c1NC(=O)c1cccnc1C	102% (inactive)	
CCOc1cc(C(=O)Nc2ccc(Cl)c(-c3nc4ccccc4[nH]3)c2)cc(OCC)c1OCC	159% (inactive)	
Cc1n[nH]c(C)c1Cc1sc2c(c1C(=O)N1C[C@H](O)CO1)c(=O)n(C)c(=O)n2CC(C)C	12% (inactive)	
COc1cc(F)c(F)c(Nc2ccc(I)cc2F)c1NS(=O)(=O)C1(C[C@H](O)CO)CC1	272% (inactive)	
CCCc1nn(C)c2c(=O)[nH]c(-c3cc(S(=O)(=O)N4CCN(C)CC4)ccc3OCC)nc12	230% (inactive)	
CNC(=O)c1ccccc1Sc1ccc2c(/C=C/c3ccccn3)n[nH]c2c1	104% (inactive)	
O=C(c1cc(Cc2n[nH]c(=O)c3ccccc23)ccc1F)N1CCN(C(=O)C2CC2)CC1	65.2% (inactive)	
COc1cccc2cc(-c3nc(C4CCC(C(=O)O)CC4)n4ncnc(N)c34)[nH]c12 (stereo not given)		26.7 µM (active)

SMILES	activity change, negative = thiol reactive	Potency
Cc1cc(SCc2sc(-c3ccc(C(F)(F)F)cc3)nc2C)ccc1OCC(=O)O	154% (inactive)	
C#Cc1cccc(Nc2ncnc3cc(OCCOC)c(OCCOC)cc23)c1	99.6% (inactive)	
CN(C)C(=O)c1ccc(S(=O)(=O)c2ccc(NC(=O)[C@@](C)(O)C(F)(F)F)c(Cl)c2)cc1	141% (inactive)	
CCCS(=O)(=O)Nc1ccc(F)c(C(=O)c2c[nH]c3ncc(-c4ccc(Cl)cc4)cc23)c1F	38.4% (inactive)	
Clc1ccc(Nc2nnc(Cc3ccncc3)c3ccccc23)cc1	14.4% (inactive)	
CC[C@H](Nc1ncnc2nc[nH]c12)c1nc2cccc(F)c2c(=O)n1-c1ccccc1	52.7% [at 11.5 µM] (inactive)	
COc1cc(Nc2ncc3c(n2)-c2ccc(Cl)cc2C(c2c(F)cccc2OC)=NC3)ccc1C(=O)O		inactive
O=C(Nc1ccc(F)c(C(F)(F)F)c1)Nc1nnc(-c2ccncc2)s1	47.4% (inactive)	
COc1ccccc1[C@H](c1cccc2ccccc12)[C@@](C)(C#N)C(=O)N1CCC(c2cccc(C(F)(F)F)c2)CC1	4.86% (inactive)	
CCN(CC)CCCC(C)Nc1ccnc2cc(Cl)ccc12 (stereo not given)	-0.305% [at 11.5 µM] (inactive)	
CCC(C)n1ncn(-c2ccc(N3CCN(c4ccc(OC[C@H]5CO[C@](Cn6cncn6)(c6ccc(Cl)cc6Cl)O5)cc4)CC3)cc2)c1=O (stereo not given in full)	-8.71% [at 25.6 µM] (inactive)	
O=C1CCCC2=C1C(c1[nH]ncc1Cl)N=C(Nc1nc3ccccc3o1)N2 (stereo not given)	11.9% (inactive)	
CCc1cncnc1N1CCN(Cc2nc3ccc(C(F)(F)F)cc3[nH]2)CC1	134% (inactive)	
CC(C)(Sc1ccc(CCN(CCCCC2CCCCC2)C(=O)NC2CCCCC2)cc1)C(=O)O	56.7% (inactive)	
CNC(=O)c1ccc(C)c(-n2c(C)cc(OCc3ccc(F)cc3F)c(Br)c2=O)c1	6.19% (inactive)	
CCOc1ccn(-c2ccc(F)cc2)c(=O)c1C(=O)Nc1ccc(Oc2ccnc(N)c2Cl)c(F)c1	307% (inactive)	
Cn1cnc2c(F)c(Nc3ccc(Br)cc3Cl)c(C(=O)NOCCO)cc21	222% (inactive)	
CCCS(=O)(=O)Nc1ccc(F)c(C(=O)c2c[nH]c3ncc(Cl)cc23)c1F	216% (inactive)	
S=C(NCc1ccc2c(c1)OCO2)N1CCN(c2ncnc3c2oc2ccccc23)CC1	369% (inactive)	
CC1(C)Cc2c(-c3ccccc3)c(-c3ccc(Cl)cc3)c(CC(=O)O)n2C1	-0.509% (inactive)	
